# ADAM10 inh – inhibits human ADAM10; O14672; recombinant ADAM10, EDANS/DABCYL FRET peptide cleavage, 3 h; inhibition, % at 7 µM; 0.62% of 370,000 active; AID 720582;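 active = inhibition above a per-campaign cutoff equal to the mean of compounds falling between control-based bounds plus 3 SD, cut at about 20% in these data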
# proKLK7 act – activators of human kallikrein-7 zymogen; P49862; purified proKLK7, EDANS-DABCYL substrate fluorescence; 100% is mature enzyme control, 0% vehicle; activation, % at 7 µM; 0.9% of 370,000 active;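 active = activation above the mean of all tested compounds plus 3 SD, computed per campaign excluding outliers beyond control limits, cut at about 13% in these data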
# Target sequence (P49862 whole entry, looked up): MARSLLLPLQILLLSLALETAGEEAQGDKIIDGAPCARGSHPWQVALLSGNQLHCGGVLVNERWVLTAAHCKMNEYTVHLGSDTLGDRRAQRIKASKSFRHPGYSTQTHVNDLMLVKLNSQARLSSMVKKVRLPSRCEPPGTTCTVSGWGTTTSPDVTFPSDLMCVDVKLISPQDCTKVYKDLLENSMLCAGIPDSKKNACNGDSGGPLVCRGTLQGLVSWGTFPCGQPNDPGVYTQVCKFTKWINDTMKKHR
# V-ATPase pH – yeast V-ATPase proton transport regulation by pHLuorin; S. cerevisiae, pHLuorin cytosolic pH fluorescence; response, % at 10 µM; 0.37% of 350,000 active; AID 504577; in the data active = response mostly above about 7.3%, no sharp cut-off; inactive = mostly below about 5.4%; also: actives read high
# ADAM17 inh – inhibits human ADAM17 | inhibition, % at 6.95 µM | P78536 | AID 720648 | recombinant ADAM17, EDANS/DABCYL FRET peptide cleavage | 0.83% of 370,000 active;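 active = inhibition above the mean of compounds lying between control limits plus 3 SD, set per campaign, cut at about 8.5% in these data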
# proKLK7 act conf – confirmation of human kallikrein-7 zymogen activators. 68% of 3,200 active. activation, % at 7 µM. AID 686949. purified proKLK7, EDANS-DABCYL substrate fluorescence; scaled: vehicle 0, mature enzyme 100. shares compounds with proKLK7 act;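 active = activation, as change over the incubation, above the mean of all tested compounds plus 3 SD, cut at about 13% in these data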
# EDANS interfere – fluorescence interference counter-screen for KLK7 activators | shares compounds with proKLK7 act | EDANS-DABCYL substrate fluorescence interference, no enzyme, 4 h; solvent 0%, active enzyme control 100% | activation, % at 7 µM | 80% of 3,200 active | AID 686952;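 active = activation above the all-compound mean plus 3 SD, ignoring values outside control-based bounds, cut at about 4.8% in these data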;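 also: value is the 4 h activation minus the activation read at time zero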
# K7 EDANS ctr – optically interferes with EDANS-DABCYL fluorescence, kallikrein-7 activator counter-screen; shares compounds with proKLK7 act; EDANS-DABCYL peptide fluorescence interference, no enzyme; EC50, µM; 20% of 250 active; AID 720493;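 active = compounds that raise the fluorescence signal in this interference counterscreen, with EC50 at or below 10 µM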;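 also: intact quenched peptide substrate alone read at 355 nm excitation and 520 nm emission; signal is fluorescence gain from T0 to T4 after four hours at room temperature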
# Numbers stand for hits; i = inactive; nt = no result given. Only some compounds are listed: those with a hit (about 2.3% of all), similar ones and a draw of the others.
SMILES,ADAM10 inh,proKLK7 act,V-ATPase pH,ADAM17 inh,proKLK7 act conf,EDANS interfere,others
COc1ccc2cc(CN(Cc3cccs3)Cc3nnnn3Cc3ccccc3)c(=O)[nH]c2c1,i,i,i,i,nt,nt,
NS(=O)(=O)c1ccc(N=Cc2c(O)n(-c3nccs3)c(=O)c3ccccc23)cc1,i,22.9,i,i,18.2,19.7,
COCC(=O)N[C@H]1C[C@@H]2O[C@H](CO)CC[C@@H]2O[C@@H]1CCc1ccc(-c2ccccc2)cc1,i,i,nt,i,nt,nt,
CCC(c1nc2ccccc2[nH]1)n1c(C)nc2ccccc21 (stereo unspecified),i,i,nt,i,nt,nt,
CSCCC(NS(=O)(=O)c1ccccc1)C(=O)OCc1cc(=O)oc2cc(O)ccc12 (stereo unspecified),i,435,i,i,498,529,
Cc1ccc(NC(=O)CSC(C)C(=O)OCc2cc(=O)oc3cc(O)ccc23)cc1 (stereo unspecified),i,241,i,i,314,275,
CCCc1cc(=O)oc2c(CN(CC)CC)c(O)c(Cl)cc12,i,53,i,i,66,68,
COc1ccccc1N1CCN(C(=O)c2ccc3c(c2)nc(C)n3-c2cc(OC)c(OC)c(OC)c2)CC1,i,i,nt,i,nt,nt,
CCCCN(CC)C(=O)CSc1nc2n[nH]c(C)c2c(=N)n1-c1cccc(C)c1,i,i,i,i,nt,nt,
COc1ccc(C2Nc3ccccc3C(=O)N2NS(C)(=O)=O)cc1OC (stereo unspecified),i,58.9,i,i,21.6,12.8,K7 EDANS ctr=i
Cc1cc(C)n2c(Br)c(CN3CCCC(C)C3)nc2n1 (stereo unspecified),i,14.9,i,i,14.0,15.6,
CC/C(C)=N/N1C(=O)c2ccccc2NC1(C)CC (stereo unspecified),i,19.0,i,i,44.6,38.7,
O=C(OCC(=O)N1CCCc2ccccc21)c1cc(Br)ccc1O,i,i,i,i,nt,nt,
CCCCc1cc(=O)oc2c(CN(CC)CC)c(O)c(Cl)cc12,i,63,nt,i,70,71,
Cc1ccc2c(c1)c1c3n2CCN=C3CCC1,i,30,i,i,i,9.7,
O=C(COC(=O)c1ccc(O)cc1)Nc1cc(C(F)(F)F)ccc1N1CCOCC1,i,i,i,i,nt,nt,
CN1C2=N[C@@H](c3ccc4c(c3)OCO4)CC(=O)N2/C(=C\c2ccccc2)[C@@H]1c1ccccc1,i,nt,nt,i,nt,nt,
Cc1c(O)ccc2c(CC(=O)N[C@@H](Cc3ccccc3)C(=O)O)cc(=O)oc12,i,36,i,i,65,61,
Cc1oc2cc3oc(=O)c(CCC(=O)NCCCC(=O)O)c(C)c3cc2c1C,i,13.7,i,i,24.2,22.4,
Cc1ccc(-c2nc(NCc3ccco3)c3ccccc3n2)cc1,i,i,i,i,nt,nt,
O=C1/C(=C\c2cccc(O)c2O)SC(=S)N1Cc1ccccc1,i,i,i,i,nt,nt,
COC(=O)c1cc2c(c3c4cc(F)ccc4n(S(=O)(=O)c4ccc(C)cc4)c13)C(=O)N(Cc1ccccc1)C2,i,i,nt,i,nt,nt,
COc1ccc(OCC2CN(Cc3ccccc3)S(=O)(=O)CCO2)cc1 (stereo unspecified),i,i,nt,i,nt,nt,
CCOc1ccc(C(=O)NCCO)cc1,i,i,i,i,nt,nt,
O=S(=O)(Nc1cccc(-c2cn3cccnc3n2)c1)c1ccc(Cl)cc1,i,28,i,i,i,6.4,
SMILES,ADAM10 inh,proKLK7 act,V-ATPase pH,ADAM17 inh,proKLK7 act conf,EDANS interfere,others
Nc1ccc2cc3[nH]c4cc(N)ccc4c3nc2c1,i,86,i,i,75,75,
CCOC(=O)c1cc(OC(C)=O)c2ccc(OC)c(OC)c2c1,i,14,i,i,i,i,
CCN1CCN(C(=O)c2cc3c(=O)n4ccccc4nc3s2)CC1,i,54.7,i,i,44.4,56.6,
COC(=O)c1cc2c(c3c4cc(C)ccc4n(S(=O)(=O)c4ccc(C)cc4)c13)C(=O)N(Cc1ccc(C(F)(F)F)cc1)C2,i,i,nt,i,nt,nt,
CCOC1=C2[C@H](c3ccccc3)N(S(=O)(=O)c3ccc(C)cc3)[C@H](C(C)C)[C@H]2C(C#N)(C#N)C(C#N)(C#N)C1,i,i,nt,i,nt,nt,
Cc1c2c(n3c(nc4ccccc43)c1C#N)N(CCN(C)C)CC2,i,113.9,i,i,i,i,
O=C(CN(c1cccc([N+](=O)[O-])c1)S(=O)(=O)c1ccccc1)NCc1cccnc1,i,i,i,i,nt,nt,
CN(C)/C=N/c1nc2nccc(-c3cccs3)n2n1,i,85,i,i,67,79,
CCN(CC)c1ccc(C(=O)OCc2cc(=O)oc3cc(O)ccc23)cc1,i,i,i,i,nt,nt,
CCOC(=O)N1CCN(C(=O)COc2ccc3c(c2)C(=O)CC(C)(C)O3)CC1,i,31,i,i,26,10,K7 EDANS ctr=i
Cc1cc(NCC2CCCO2)n2c(nc3ccccc32)c1C#N (stereo unspecified),i,16.1,i,i,43.6,34.3,
CN(CCOC(=O)CCCc1ccccc1)C1CN(Cc2cn(Cc3ccccc3F)nn2)S(=O)(=O)C1 (stereo unspecified),i,i,nt,i,nt,nt,
NC(=S)NNc1ccnc2cc(Cl)ccc12,i,16,i,i,20,21,
CN(C)c1ccc(C2Nc3ccccc3C(=O)N2NS(C)(=O)=O)cc1 (stereo unspecified),i,21.8,i,i,i,5.9,
Cc1cccc(-n2c(O)c(C=Nc3ccc(O)cc3)c3ccccc3c2=O)n1,i,17.8,i,i,22.8,23.2,
Cc1ccc2nc(N3CCN(C(=O)CCC(=O)O)CC3)nc(-c3ccccc3)c2c1,i,27,i,i,i,i,
COc1ccc(-c2cscc2N)cc1,i,i,nt,i,nt,nt,
O=C(Oc1cc2oc(=O)c3c(c2cc1Cl)CCCC3)c1cccs1,i,61.6,i,i,260.2,222.8,
CC(C)C[C@H](NC(=O)C1CC1)C(=O)N1CCC[C@H]1C(=O)NCc1ccccc1,i,i,nt,i,nt,nt,
CCCN1CCCCC(NC(=O)c2ccc(Cl)cc2Cl)C1=O (stereo unspecified),i,i,nt,i,nt,nt,
c1ccc2c(CN3CCCCC3)csc2c1,i,i,i,i,nt,nt,
COc1ccc(NC(=O)Cc2csc(NC(=O)Nc3ccccc3OC)n2)c(OC)c1,i,i,i,i,nt,nt,
CCOC(=O)C1CCN(c2cc3c(cc2NC(=O)c2cc(OC)ccc2Br)n(C)c(=O)n3C)CC1,i,19,i,i,25,31,
CCOC(=O)C1=NOC(C(C)=O)(C(=O)Nc2cc(C)cc(C)c2)C1 (stereo unspecified),i,i,nt,i,nt,nt,
O=C(COC(=O)c1cc(Br)ccc1O)NNC(=O)c1ccc([N+](=O)[O-])cc1,i,25.6,i,i,39.7,38.1,
Cn1c(=O)c2cc(NC(=O)CCc3ccc4c(c3)OCO4)ccc2n1Cc1ccc(F)cc1,i,32,nt,i,65,72,
O=C1C2C3C=CC(CC3)C2C(=O)N1c1ccc(F)cc1 (stereo unspecified),i,i,i,i,nt,nt,
N=c1c(C(=O)NCC2CCCO2)cc2c(=O)n3ccccc3nc2n1C1CCCC1 (stereo unspecified),i,106,i,i,42,30,K7 EDANS ctr=i
COc1cccc(C2C3CN(C)CC=C3C(C#N)=C(N)C2(C#N)C#N)c1OC (stereo unspecified),i,i,i,i,nt,nt,
Cc1cc(C)c(C#N)c(SCC(=O)CC(=O)OC(C)C)n1,i,45,i,i,72,69,

# High-throughput results as filed in PubChem BioAssay.
